Results on four molecules are retold here after PubChem BioAssay (EPA / NIEHS).

Test [1] addresses Estrogen-related receptor gamma (Homo sapiens) (UniProt P62508). As to the kind of experiment: ATG_ERRg_TRANS: Attagene TRANS-FACTORIAL HepG2 Assay for human Estrogen-Related Receptor gamma (ERRg) (AID 2282977; active = hit-call score of the fitted dose curve at least 0.9, where 1 is the maximum;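 also: hits increase reporter signal over DMSO so potencies reflect activators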). As to conditions: HepG2 Attagene TRANS reporter, ERRg transactivation. An outline of the steps:
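Transient HepG2 transfectants, 24 h compound exposure, GAL4-UAS reporter mRNA by RT-PCR/6-FAM labelling/capillary electrophoresis; positive direction vs DMSO.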

Test [2] addresses Glucocorticoid receptor (Homo sapiens) (UniProt P04150). As to the kind of experiment: ATG_GR_TRANS: Attagene TRANS-FACTORIAL HepG2 Assay for human Glucocorticoid Receptor (GR) (AID 2282978; active = hit-call score of the fitted dose curve at least 0.9, where 1 is the maximum;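 also: activators score as hits since higher reporter transcript over DMSO is fitted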). The following applies: HepG2 Attagene TRANS GR reporter, mRNA transcription. An outline of the steps:
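HepG2 cells transiently transfected with GAL4-UAS reporter units and exogenous GR-Gal4 chimera, dosed 24 h. Reporter mRNA by RT-PCR, FAM labeling, HpaI digest and capillary electrophoresis; gain-of-signal fit versus DMSO.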

The target of test [3] is Oxysterols receptor LXR-alpha (Homo sapiens) (UniProt Q13133). The test is described as follows: ATG_LXRa_TRANS: Attagene TRANS-FACTORIAL HepG2 Assay for human Liver X Receptor alpha (LXRa) (AID 2282980; active = hit-call score of the fitted dose curve at least 0.9, where 1 is the maximum). The following applies: HepG2 Attagene TRANS reporter, LXRa transactivation. An outline of the steps: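 HepG2 cells were transiently transfected with multiplexed reporter units driven by chimeric LXRa–GAL4 fusion proteins, then dosed for 24 h. Reporter mRNA was quantified by RT-PCR, fluorescent labelling and capillary electrophoresis; gain of signal fitted against DMSO baseline.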
Oxysterols receptor LXR-alpha (Homo sapiens), sequence (Q13133 whole entry, looked up, the tested form may be a part): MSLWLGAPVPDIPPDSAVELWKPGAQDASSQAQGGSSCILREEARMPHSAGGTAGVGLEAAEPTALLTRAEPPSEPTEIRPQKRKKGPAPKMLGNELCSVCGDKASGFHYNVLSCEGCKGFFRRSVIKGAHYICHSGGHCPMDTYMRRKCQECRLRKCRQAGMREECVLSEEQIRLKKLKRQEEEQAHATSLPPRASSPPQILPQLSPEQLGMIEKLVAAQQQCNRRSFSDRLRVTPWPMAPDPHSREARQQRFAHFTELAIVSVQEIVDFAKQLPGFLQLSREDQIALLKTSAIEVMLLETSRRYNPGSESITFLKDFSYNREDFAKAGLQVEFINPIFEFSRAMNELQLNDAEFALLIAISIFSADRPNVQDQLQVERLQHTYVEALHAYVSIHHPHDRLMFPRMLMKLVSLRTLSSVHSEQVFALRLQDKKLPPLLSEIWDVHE

The target of test [4] is Oxysterols receptor LXR-beta (Homo sapiens) (UniProt P55055). As to the kind of experiment: ATG_LXRb_TRANS: Attagene TRANS-FACTORIAL HepG2 Assay for human Liver X Receptor beta (LXRb) (AID 2282981; active = hit-call score of the fitted dose curve at least 0.9, where 1 is the maximum). The following applies: HepG2 Attagene TRANS GAL4-LXRb reporter, mRNA. An outline of the steps:
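HepG2 cells transiently transfected with multiple reporter transcription units carrying chimeric NR-Gal4 proteins acting on GAL4-UAS reporters; compound exposure 24 h. Reporter mRNA quantified by RT-PCR, 6-FAM labelling, HpaI digestion and capillary electrophoresis; gain of signal versus DMSO.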

Test [5] has as its target Hepatocyte nuclear factor 4-alpha (Homo sapiens) (UniProt P41235). As to the kind of experiment: ATG_HNF4a_TRANS: Attagene TRANS-FACTORIAL HepG2 Assay for human Hepatocyte Nuclear Factor 4 alpha (HNF4a) (AID 2282982; active = hit-call score of the fitted dose curve at least 0.9, where 1 is the maximum). As to conditions: HepG2 HNF4a transactivation reporter, mRNA readout. Summed up: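 HepG2 cells transiently transfected with multiplexed GAL4-UAS reporter units responsive to chimeric NR-GAL4 proteins; compound exposure 24 h. Reporter mRNA quantified by RT-PCR, 6-FAM labelling, HpaI digestion and capillary electrophoresis; gain of signal versus DMSO baseline.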

The nature of test [6]: ATG_M_06_TRANS: Attagene TRANS-FACTORIAL HepG2 Assay for M06 Transcription Factor (Internal Marker) (AID 2282983; active = hit-call score of the fitted dose curve at least 0.9, where 1 is the maximum). The following applies: HepG2 Attagene TRANS M06 internal marker reporter. Summed up:
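HepG2 cells transiently transfected with multiplexed GAL4-UAS reporter transcription units; after 24 h compound exposure, reporter mRNA measured by RT-PCR, FAM-labelled primer extension, HpaI digestion and capillary electrophoresis. Gain-of-signal fitted versus DMSO baseline; background control readout.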

The nature of test [7]: ATG_M_32_TRANS: Attagene TRANS-FACTORIAL HepG2 Assay for M32 Transcription Factor (Internal Marker) (AID 2282984; active = hit-call score of the fitted dose curve at least 0.9, where 1 is the maximum). As to conditions: HepG2 Attagene TRANS M32 internal marker reporter. Summed up: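 HepG2 cells transiently transfected with multiple GAL4-UAS reporter transcription units, dosed for 24 hours; reporter mRNA quantified by RT-PCR, 6-FAM primer extension, HpaI digestion and capillary electrophoresis. Gain-of-signal fitted versus DMSO baseline; internal background-control marker.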

Test [8] deals with Nuclear receptor subfamily 4 group A member 2 (Homo sapiens) (UniProt P43354). The test is described as follows: ATG_NURR1_TRANS: Attagene TRANS-FACTORIAL HepG2 Assay for human Nuclear Receptor Related Protein 1 (NURR1) (AID 2282985; active = hit-call score of the fitted dose curve at least 0.9, where 1 is the maximum). The following applies: HepG2 Attagene TRANS reporter, mRNA readout. Summed up: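 HepG2 cells transiently transfected with GAL4-UAS reporter units and chimeric NR-Gal4 constructs; chemical exposure 24 h. Reporter mRNA quantified by RT-PCR, fluorescent labelling and capillary electrophoresis; gain of signal fitted relative to DMSO baseline.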
Nuclear receptor subfamily 4 group A member 2 (Homo sapiens), sequence (P43354 whole entry, looked up, the tested form may be a part): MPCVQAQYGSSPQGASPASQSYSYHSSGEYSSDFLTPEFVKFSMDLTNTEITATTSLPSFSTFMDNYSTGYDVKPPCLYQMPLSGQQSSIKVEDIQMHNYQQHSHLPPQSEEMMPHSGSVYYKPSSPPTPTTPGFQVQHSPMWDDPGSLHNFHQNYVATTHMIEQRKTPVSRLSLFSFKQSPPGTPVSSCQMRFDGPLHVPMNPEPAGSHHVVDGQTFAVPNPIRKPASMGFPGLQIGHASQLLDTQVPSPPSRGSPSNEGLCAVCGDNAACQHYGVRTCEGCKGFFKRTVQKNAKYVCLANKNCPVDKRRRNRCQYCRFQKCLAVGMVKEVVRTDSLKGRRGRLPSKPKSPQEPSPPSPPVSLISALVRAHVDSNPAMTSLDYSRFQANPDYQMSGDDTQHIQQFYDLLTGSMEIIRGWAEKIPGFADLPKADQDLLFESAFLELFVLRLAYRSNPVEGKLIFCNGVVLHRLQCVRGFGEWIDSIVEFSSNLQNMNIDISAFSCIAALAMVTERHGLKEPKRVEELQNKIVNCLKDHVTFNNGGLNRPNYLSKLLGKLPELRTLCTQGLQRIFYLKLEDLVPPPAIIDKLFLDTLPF

In test [9] the target is Transcriptional activator Myb (Homo sapiens) (UniProt P10242). The test is described as follows: ATG_Myb_CIS: Attagene CIS-FACTORIAL HepG2 Assay for human Myeloblastosis (Myb) Proto-Oncogene Transcription Factor (AID 2282986). The following applies: HepG2 Attagene CIS-FACTORIAL Myb reporter transcription; actives raise or lower the signal. Summed up: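 Transiently transfected HepG2 cells carrying a multiplexed cis-promoter reporter set report endogenous Myb activity after 24 h compound exposure. Reporter mRNA is read by RT-PCR with capillary electrophoresis of fluorescent products, fitted bidirectionally against DMSO.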
Transcriptional activator Myb (Homo sapiens), sequence (P10242 whole entry, looked up): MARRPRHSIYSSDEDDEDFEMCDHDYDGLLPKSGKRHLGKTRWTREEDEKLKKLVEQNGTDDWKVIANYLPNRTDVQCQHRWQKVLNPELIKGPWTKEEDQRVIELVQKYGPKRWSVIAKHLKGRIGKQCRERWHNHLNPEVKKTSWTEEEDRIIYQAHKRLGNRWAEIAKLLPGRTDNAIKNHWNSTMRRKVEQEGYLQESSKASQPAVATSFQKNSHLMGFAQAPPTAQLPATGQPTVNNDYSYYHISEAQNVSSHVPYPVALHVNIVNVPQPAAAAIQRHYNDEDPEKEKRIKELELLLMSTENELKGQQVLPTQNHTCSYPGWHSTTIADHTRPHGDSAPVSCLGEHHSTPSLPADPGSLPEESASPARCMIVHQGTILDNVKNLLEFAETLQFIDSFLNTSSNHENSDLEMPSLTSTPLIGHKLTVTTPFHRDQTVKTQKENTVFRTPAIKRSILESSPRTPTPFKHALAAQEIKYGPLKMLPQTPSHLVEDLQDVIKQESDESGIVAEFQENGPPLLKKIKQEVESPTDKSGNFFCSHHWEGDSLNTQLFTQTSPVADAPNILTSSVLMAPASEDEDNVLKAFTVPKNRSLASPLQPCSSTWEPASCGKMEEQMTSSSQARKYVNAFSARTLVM

Test [10] is described as follows: ATG_NFI_CIS: Attagene CIS-FACTORIAL HepG2 Assay for human Nuclear Factor I (NFI) (AID 2282989). The following applies: HepG2 cis-regulatory reporter, NFI response element transcription; actives raise or lower the signal. An outline of the steps:
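Reporter transcripts were measured by RT-PCR with fluorescent primer extension and capillary electrophoresis 24 h post-treatment. HepG2 cells carried transiently transfected cis-regulated reporter constructs reporting endogenous factor activity; gain or loss fitted against DMSO baseline.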

Test [11] addresses Myc proto-oncogene protein (Homo sapiens) (UniProt P01106). The test is described as follows: ATG_Myc_CIS: Attagene CIS-FACTORIAL HepG2 Assay for human Myelocytomatosis (Myc) Proto-Oncogene Transcription Factor (AID 2282990). The following applies: HepG2, Attagene cis-reporter transcription factor activity; actives raise or lower the signal. Summed up:
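DMSO-normalised, bidirectionally fitted reporter mRNA signal. HepG2 cells transfected with cis reporter constructs, treated 24 h; transcripts detected by RT-PCR, 6-FAM primer extension and CE.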

Test [12] can be described thus: ATG_NF_kB_CIS: Attagene CIS-FACTORIAL HepG2 Assay for human Nuclear Factor Kappa B (NF-kB) (AID 2282991). The following applies: HepG2 Attagene cis-factorial NF-kB reporter mRNA; actives raise or lower the signal. Summed up: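 HepG2 cells transfected with cis-promoter-driven reporter units, so endogenous transcription factor activity is measured. Reporter mRNA quantified 24 h after dosing by RT-PCR and capillary electrophoresis, with bidirectional fitting against DMSO.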

Test [13] is described as follows: ATG_NRF2_ARE_CIS: Attagene CIS-FACTORIAL HepG2 Assay for human Nuclear Factor Erythroid 2 Related Factor 2 (NFR2) response to Antioxidant Response Elements (ARE) (AID 2282992).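 As to AC50: reporter mRNA level measured by RT-PCR and capillary electrophoresis fluorescence.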 As to conditions: HepG2 Attagene ARE/NRF2 reporter, transcription factor activity; actives raise or lower the signal. An outline of the steps: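 Transient MRTU transfection of HepG2; 24 h compound exposure; TriZol RNA, RT with oligo(dT), PCR, 6-FAM primer extension, HpaI cut, CE. Bidirectional fit vs DMSO.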

The nature of test [14]: ATG_Oct_MLP_CIS: Attagene CIS-FACTORIAL HepG2 Assay for human Octamer-Binding Transcription Factor (Oct) (AID 2282993). The following applies: HepG2 Attagene cis-factorial Oct reporter, mRNA; actives raise or lower the signal. An outline of the steps: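 Readout is reporter transcript level from RT-PCR with fluorescent primer extension and capillary electrophoresis, fitted in both directions against DMSO. Transfected HepG2 reporter units report endogenous factor activity after 24 h dosing.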

Test [15] can be described thus: BSK_3C_TissueFactor: BioMAP Diversity Plus: 3C Assay for Tissue Factor Biomarker Activity (AID 2282997). The following applies: BioMAP 3C HUVEC, tissue factor biomarker readout; actives raise or lower the signal. Summed up:
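Primary human umbilical vein endothelial cells in the 3C system were exposed to test chemical for 24 h, then Tissue Factor measured by ELISA. Activity was fitted bidirectionally against DMSO as negative control and baseline.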

Test [16] is described as follows: BSK_3C_uPAR: BioMAP Diversity Plus: 3C Assay for Urokinase-type plasminogen activator receptor (uPAR) Biomarker Activity (AID 2282998). As to conditions: BioMAP 3C HUVEC, uPAR biomarker ELISA; actives raise or lower the signal. Summed up:
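Cell-surface uPAR on HUVEC (3C system) read by ELISA at 24 h post-treatment, with DMSO as baseline and fitting in both directions. Parallel cultures stained with SRB to flag overt cytotoxicity.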

The nature of test [17]: ATG_GAL4_TRANS: Attagene TRANS-FACTORIAL HepG2 Assay for GAL4 (Internal Marker) (AID 2282976; active = hit-call score of the fitted dose curve at least 0.9, where 1 is the maximum). The following applies: HepG2 Attagene TRANS GAL4 internal marker reporter. Summed up:
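HepG2 cells transiently transfected with multiplexed GAL4-UAS reporter constructs were dosed for 24 h. Reporter mRNA was measured by RT-PCR, 6-FAM primer extension, HpaI digestion and capillary electrophoresis, and gain of signal was fitted relative to DMSO.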

The target in test [18] is Bile acid receptor (Homo sapiens) (UniProt Q96RI1). As to the kind of experiment: ATG_FXR_TRANS: Attagene TRANS-FACTORIAL HepG2 Assay for Farnesoid X Receptor (FXR) (AID 2282979; active = hit-call score of the fitted dose curve at least 0.9, where 1 is the maximum;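 also: hits raise reporter mRNA above DMSO so AC50 marks FXR activation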). The following applies: HepG2 Attagene TRANS FXR-GAL4 reporter transcription. Summed up: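 HepG2 cells transiently transfected with reporter constructs in which a chimeric FXR-GAL4 protein drives a GAL4-UAS reporter; 24 h compound exposure. Reporter mRNA measured by RT-PCR, FAM labelling, HpaI digestion and capillary electrophoresis; gain-of-signal versus DMSO.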
Bile acid receptor (Homo sapiens), sequence (Q96RI1 whole entry, looked up, the tested form may be a part): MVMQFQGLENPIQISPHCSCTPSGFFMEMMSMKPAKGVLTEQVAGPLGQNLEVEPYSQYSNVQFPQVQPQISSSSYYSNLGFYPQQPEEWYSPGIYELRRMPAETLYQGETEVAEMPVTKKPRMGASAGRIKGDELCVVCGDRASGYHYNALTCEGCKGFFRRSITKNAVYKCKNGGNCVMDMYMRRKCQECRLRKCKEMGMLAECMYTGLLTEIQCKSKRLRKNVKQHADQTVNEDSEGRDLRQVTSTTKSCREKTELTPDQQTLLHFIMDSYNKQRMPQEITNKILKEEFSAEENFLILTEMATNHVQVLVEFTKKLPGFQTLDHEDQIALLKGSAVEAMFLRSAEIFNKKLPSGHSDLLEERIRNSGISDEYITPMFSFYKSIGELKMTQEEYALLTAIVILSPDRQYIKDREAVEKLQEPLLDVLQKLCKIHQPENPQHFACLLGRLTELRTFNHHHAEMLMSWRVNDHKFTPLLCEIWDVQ

Test [19] deals with Nuclear respiratory factor 1 (Homo sapiens) (UniProt Q16656). The test is described as follows: ATG_NRF1_CIS: Attagene CIS-FACTORIAL HepG2 Assay for human Nuclear Respiratory Factor 1 (NRF1) Orphan Gene (AID 2282987). As to conditions: HepG2 NRF1 cis-element reporter, Attagene multiplex; actives raise or lower the signal. An outline of the steps:
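HepG2 cells transiently transfected with multiple cis-regulated reporter units, exposed 24 h. Reporter mRNAs measured by RT-PCR, fluorescent labelling, HpaI digestion and capillary electrophoresis; bidirectional fitting against DMSO.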

Test [20] has as its target Cellular tumor antigen p53 (Homo sapiens) (UniProt P04637). The test is described as follows: ATG_p53_CIS: Attagene CIS-FACTORIAL HepG2 Assay for human p53 Transcription Factor (AID 2282994). As to conditions: HepG2 p53 cis-element reporter, Attagene mRNA; actives raise or lower the signal. Summed up: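 HepG2, transient MRTU transfection (cis promoter elements, endogenous TFs); 24 h dosing; RNA isolation, RT-PCR, 6-FAM primer extension, HpaI digest, CE fluorescence; bidirectional fit vs DMSO.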

SMILES strings stand for the structures. Inconclusive results are not listed. Active and inactive are the calls of the source. The calls were made as follows, unless noted: active = hit-call score of the fitted dose curve at least 0.9, where 1 is the maximum; inactive = score below 0.9.

Glucocorticoid receptor (Homo sapiens), sequence (P04150 whole entry, looked up, the tested form may be a part): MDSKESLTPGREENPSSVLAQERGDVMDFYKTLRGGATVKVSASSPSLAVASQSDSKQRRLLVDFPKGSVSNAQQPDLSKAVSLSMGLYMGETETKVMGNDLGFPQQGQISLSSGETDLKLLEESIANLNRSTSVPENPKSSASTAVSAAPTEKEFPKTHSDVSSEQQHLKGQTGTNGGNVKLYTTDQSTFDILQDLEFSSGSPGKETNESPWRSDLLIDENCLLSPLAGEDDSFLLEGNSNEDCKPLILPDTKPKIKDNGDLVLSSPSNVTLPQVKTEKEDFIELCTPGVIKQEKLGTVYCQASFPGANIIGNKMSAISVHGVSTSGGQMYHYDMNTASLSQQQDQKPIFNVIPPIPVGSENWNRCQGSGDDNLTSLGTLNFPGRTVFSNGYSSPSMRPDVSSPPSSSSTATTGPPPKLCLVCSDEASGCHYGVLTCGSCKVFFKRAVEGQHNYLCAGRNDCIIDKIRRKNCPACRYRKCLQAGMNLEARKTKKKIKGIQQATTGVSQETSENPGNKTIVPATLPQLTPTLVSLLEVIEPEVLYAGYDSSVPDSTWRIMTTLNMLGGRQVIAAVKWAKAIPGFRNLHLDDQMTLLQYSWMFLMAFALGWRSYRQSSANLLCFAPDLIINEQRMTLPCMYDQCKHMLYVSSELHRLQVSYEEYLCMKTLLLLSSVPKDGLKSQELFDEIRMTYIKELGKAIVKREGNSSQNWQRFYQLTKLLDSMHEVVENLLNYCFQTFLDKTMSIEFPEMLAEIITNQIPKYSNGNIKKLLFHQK
Myc proto-oncogene protein (Homo sapiens), sequence (P01106 whole entry, looked up): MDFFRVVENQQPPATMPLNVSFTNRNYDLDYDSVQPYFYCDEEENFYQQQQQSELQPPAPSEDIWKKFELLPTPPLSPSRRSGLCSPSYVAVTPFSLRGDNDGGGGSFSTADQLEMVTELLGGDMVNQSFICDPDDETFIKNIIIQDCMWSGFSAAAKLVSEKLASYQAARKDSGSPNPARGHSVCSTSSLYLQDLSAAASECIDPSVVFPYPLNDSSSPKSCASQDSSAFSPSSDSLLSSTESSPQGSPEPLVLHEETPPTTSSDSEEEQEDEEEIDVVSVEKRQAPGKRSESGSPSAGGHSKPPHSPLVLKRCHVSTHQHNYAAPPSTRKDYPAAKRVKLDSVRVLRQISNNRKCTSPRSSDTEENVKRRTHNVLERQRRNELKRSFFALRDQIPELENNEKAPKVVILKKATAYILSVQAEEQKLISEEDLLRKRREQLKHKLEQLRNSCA
Oxysterols receptor LXR-beta (Homo sapiens), sequence (P55055 whole entry, looked up, the tested form may be a part): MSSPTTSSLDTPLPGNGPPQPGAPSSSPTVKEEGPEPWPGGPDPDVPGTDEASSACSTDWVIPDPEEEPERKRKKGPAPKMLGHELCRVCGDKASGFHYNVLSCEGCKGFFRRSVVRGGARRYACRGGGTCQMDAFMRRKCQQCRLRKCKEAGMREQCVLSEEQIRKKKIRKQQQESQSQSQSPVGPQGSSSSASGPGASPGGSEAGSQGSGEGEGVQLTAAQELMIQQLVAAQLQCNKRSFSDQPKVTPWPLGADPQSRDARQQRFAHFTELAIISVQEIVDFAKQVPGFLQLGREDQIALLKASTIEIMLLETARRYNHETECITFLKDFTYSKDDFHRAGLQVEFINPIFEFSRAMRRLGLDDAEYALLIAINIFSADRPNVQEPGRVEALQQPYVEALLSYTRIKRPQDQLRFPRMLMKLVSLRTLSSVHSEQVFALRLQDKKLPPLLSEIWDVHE
Hepatocyte nuclear factor 4-alpha (Homo sapiens), sequence (P41235 whole entry, looked up, the tested form may be a part): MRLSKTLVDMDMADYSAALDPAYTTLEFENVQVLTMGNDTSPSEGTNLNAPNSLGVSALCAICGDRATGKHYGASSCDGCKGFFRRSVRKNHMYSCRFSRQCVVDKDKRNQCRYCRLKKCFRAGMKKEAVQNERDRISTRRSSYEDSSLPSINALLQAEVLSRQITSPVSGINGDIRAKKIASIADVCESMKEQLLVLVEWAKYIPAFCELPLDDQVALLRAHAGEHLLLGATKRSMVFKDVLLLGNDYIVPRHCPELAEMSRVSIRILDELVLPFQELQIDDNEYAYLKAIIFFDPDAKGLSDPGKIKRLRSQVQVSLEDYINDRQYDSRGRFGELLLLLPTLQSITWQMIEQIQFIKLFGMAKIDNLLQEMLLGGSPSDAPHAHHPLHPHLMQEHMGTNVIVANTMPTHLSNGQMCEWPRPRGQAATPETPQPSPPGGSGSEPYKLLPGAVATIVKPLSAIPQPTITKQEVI
Estrogen-related receptor gamma (Homo sapiens), sequence (P62508 whole entry, looked up, the tested form may be a part): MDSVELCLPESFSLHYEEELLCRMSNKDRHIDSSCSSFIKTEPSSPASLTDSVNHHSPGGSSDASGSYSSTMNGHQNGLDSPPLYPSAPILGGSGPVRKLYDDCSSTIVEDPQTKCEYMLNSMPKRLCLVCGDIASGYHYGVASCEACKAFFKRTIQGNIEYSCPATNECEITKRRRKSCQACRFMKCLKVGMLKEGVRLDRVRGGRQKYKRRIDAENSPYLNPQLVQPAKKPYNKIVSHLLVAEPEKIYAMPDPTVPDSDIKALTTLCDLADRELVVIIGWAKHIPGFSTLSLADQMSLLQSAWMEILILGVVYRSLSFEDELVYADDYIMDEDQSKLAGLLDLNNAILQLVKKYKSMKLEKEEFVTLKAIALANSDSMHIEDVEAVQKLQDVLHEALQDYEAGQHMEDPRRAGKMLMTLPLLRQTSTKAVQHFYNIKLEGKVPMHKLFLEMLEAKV

As to `CCOC(=O)COc1cc(-c2nn(C)c(OC(F)F)c2Cl)c(F)cc1Cl`, the molecule was classed as inactive in [1], in [2], in test [3], in test [4], in test [5] and in [6]. For the same molecule, the molecule was called inactive in test [7], in test [8], in [9], in test [10], in test [11] and in [12]. The molecule was classed as inactive in [13], in test [14], in [15] and in [16].
`CCOP(=O)(NC(C)C)Oc1ccc(SC)c(C)c1` (stereo not drawn): the result in test [17], in [2], in test [18], in [3], in [4] and in [6] was inactive. For the same molecule, the molecule was called inactive in test [7], in [9], in test [19], in [10], in test [11] and in [12]. Also, the outcome in test [15] and in [16] was inactive. Further, the figures for the AC50 in test [13] and in test [14] were 5.22 µM (active) and 11.2 µM (active), respectively.
For `N#CSCSC#N`, the outcome in test [1], in test [2], in test [3], in test [4], in test [5] and in test [6] was inactive. Moreover, the result in [7], in test [8], in [9], in test [10], in [11] and in test [12] was inactive. Also, the result in [13] and in test [14] was inactive. Moreover, the concentration at half-maximal activity (AC50) in test [15] was 5.49 µM (active); in [16], 5.93 µM (active).
For `CCCOCC(=Nc1ccc(Cl)cc1C(F)(F)F)n1ccnc1`, the molecule was classed as inactive in [17], in [18], in test [4], in test [5], in test [6] and in test [7]. Moreover, the molecule was called inactive in test [9], in test [10], in test [11], in test [12], in [14] and in test [20]. The results for the AC50 in [13], in test [15] and in [16] were 7 µM (active), 28.8 µM (active) and 31.7 µM (active), respectively.
